Data from PubChem BioAssay (Tox21).
Results filed as inconclusive are left out. The source made the active and inactive calls. Unless noted, the call rests on the fitted dose curve.

Experiments:
[1] = Nuclear factor erythroid 2-related factor 2/antioxidant responsive element (Nrf2/ARE) small molecule agonists: qHTS cell viability counter screen in human keratinocytes (AID 1919968; active means well fitted curve in the direction sought with a large enough effect in the repeat runs; an effect the other way counts as inactive or inconclusive; further: nearly all actives have a fitted effect of over 55% in size)
Summary of the method: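 Stably transfected HaCaT (KeratinoSens), 1,500/well. Test agents in DMSO were applied for 23 h, 37 C/5% CO2. CellTiter-Fluor was incubated 1 h before the fluorescence read.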

[2] = Nuclear factor erythroid 2-related factor 2/antioxidant responsive element (Nrf2/ARE) small molecule agonists: luciferase reporter gene qHTS assay in human keratinocytes (AID 1919969); further: nearly all actives have a fitted effect of over 35% in size
[3] = molecular target: Gonadotropin-releasing hormone receptor (Homo sapiens) (UniProt P30968); assay: Human gonadotropin-releasing hormone receptor (GnRHR) small molecule agonists, calcium flux assay in GnRHR-HEK293 cells (AID 1920063); further: nearly all actives have a fitted effect of over 35% in size
Sequence of Gonadotropin-releasing hormone receptor (Homo sapiens) (P30968 whole entry, looked up): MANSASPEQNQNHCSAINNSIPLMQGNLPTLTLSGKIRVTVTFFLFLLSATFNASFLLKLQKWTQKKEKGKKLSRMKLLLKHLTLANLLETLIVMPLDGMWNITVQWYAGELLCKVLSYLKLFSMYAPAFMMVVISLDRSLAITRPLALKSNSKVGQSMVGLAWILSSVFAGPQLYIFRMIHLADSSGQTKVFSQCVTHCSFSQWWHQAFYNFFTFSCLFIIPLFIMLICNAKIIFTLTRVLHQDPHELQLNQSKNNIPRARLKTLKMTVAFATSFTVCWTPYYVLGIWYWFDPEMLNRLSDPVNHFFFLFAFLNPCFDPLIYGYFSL
Summary of the method: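 Stable human GnRHR HEK293 line. 18 h plating, then calcium dye for 1 h at 37 C. Agonist-mode compound addition from DMSO stocks; fluorescence monitored 3 min.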

[4] = molecular target: KiSS-1 receptor (Homo sapiens) (UniProt Q969F8); assay: Human kisspeptin (KISS1R) small molecule agonists, calcium flux assay in KISS1R-HEK293 cells (AID 1920064; active means well fitted curve in the direction sought with a large enough effect in the repeat runs; an effect the other way counts as inactive or inconclusive)
Sequence of KiSS-1 receptor (Homo sapiens) (Q969F8 whole entry, looked up): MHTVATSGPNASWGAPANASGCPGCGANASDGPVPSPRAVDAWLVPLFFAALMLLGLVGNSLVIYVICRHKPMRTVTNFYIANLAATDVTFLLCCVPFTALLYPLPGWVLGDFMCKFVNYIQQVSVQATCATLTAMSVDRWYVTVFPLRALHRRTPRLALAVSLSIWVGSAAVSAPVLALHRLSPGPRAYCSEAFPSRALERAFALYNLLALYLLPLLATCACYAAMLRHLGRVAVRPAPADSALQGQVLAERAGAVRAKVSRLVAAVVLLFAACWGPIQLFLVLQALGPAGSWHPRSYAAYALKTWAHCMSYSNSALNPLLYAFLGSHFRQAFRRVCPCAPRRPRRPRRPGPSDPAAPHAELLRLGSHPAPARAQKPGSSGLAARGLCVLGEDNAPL
Summary of the method: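 After overnight (18 h) culture at 37 C/5% CO2, human KISS1R-HEK293 cells received calcium dye for 1 h, then test compound; emission at 540 nm (excitation 480 nm) was tracked for 3 min.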

[5] = G protein-coupled receptor (GPCR) small molecule agonists, calcium flux assay: HEK293 wild type cell line counter screen (AID 1920065)
Summary of the method: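 Following 18 h incubation at 37 C/5% CO2, plates got calcium dye for 1 h; compounds, ATP or DMSO were then pinned in and fluorescence followed kinetically (480/540 nm).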

[6] = p53 small molecule agonists, cell-based qHTS assay with human liver microsomes (AID 1963577);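 further: p53 response element beta-lactamase reporter cells with liver microsomes plus NADPH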
Summary of the method: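 Steps: plate p53RE-bla cells, incubate 5 h at 37 C; add compound in DMSO; add microsomes (0.5 mg/mL final) and NADPH (0.5 mg/mL final); incubate 16 h at 37 C; add LiveBLAzer, 2 h RT; read fluorescence.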

[7] = p53 small molecule agonists, cell-based qHTS assay with rat liver microsomes (AID 1963578)
Summary of the method: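 Metabolic activation is supplied by rat liver microsomes with NADPH (each 0.5 mg/mL final). p53RE-bla cells incubate with compound 16 h at 37 C; reporter activity is measured by LiveBLAzer fluorescence.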

[8] = p53 small molecule agonists, cell-based qHTS assay with human liver microsomes: qHTS cell viability counter screen (AID 1963579); further: nearly all actives have a fitted effect of over 45% in size
Summary of the method: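 After the 460/530 nm beta-lactamase read, CellTiter-Glo was added to the same wells and luminescence measured after 30 min at room temperature, giving viability of p53RE-bla cells treated 16 h with compounds plus microsomes and NADPH.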

[9] = p53 small molecule agonists, cell-based qHTS assay: qHTS cell viability counter screen (AID 1963581); further: nearly all actives have a fitted effect of over 45% in size
Summary of the method: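 qHTS counter screen: 16 h compound exposure at 37 C of p53RE-bla HCT-116 cells (4,000 per well, seeded 5 h prior), cell viability by ATP luminescence.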

[10] = p53 small molecule agonists, cell-based qHTS assay (AID 1963582; active means well fitted activation curve with a large enough effect in the signal ratio in the repeat runs, not every such curve was filed as active; the % refers to the signal ratio)
Summary of the method: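 Measured: fluorescence from cleaved LiveBLAzer substrate. System: p53RE-bla cells, 16 h compound treatment at 37 C, 2 h substrate step at room temperature.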

[11] = molecular target: 5-hydroxytryptamine receptor 2A (Homo sapiens) (UniProt P28223); assay: 5-hydroxytryptamine receptor 2A (HTR2A) small molecule antagonists, cell-based qHTS assay (AID 1963586); further: nearly all actives have a fitted effect of over 45% in size
Sequence of 5-hydroxytryptamine receptor 2A (Homo sapiens) (P28223 whole entry, looked up): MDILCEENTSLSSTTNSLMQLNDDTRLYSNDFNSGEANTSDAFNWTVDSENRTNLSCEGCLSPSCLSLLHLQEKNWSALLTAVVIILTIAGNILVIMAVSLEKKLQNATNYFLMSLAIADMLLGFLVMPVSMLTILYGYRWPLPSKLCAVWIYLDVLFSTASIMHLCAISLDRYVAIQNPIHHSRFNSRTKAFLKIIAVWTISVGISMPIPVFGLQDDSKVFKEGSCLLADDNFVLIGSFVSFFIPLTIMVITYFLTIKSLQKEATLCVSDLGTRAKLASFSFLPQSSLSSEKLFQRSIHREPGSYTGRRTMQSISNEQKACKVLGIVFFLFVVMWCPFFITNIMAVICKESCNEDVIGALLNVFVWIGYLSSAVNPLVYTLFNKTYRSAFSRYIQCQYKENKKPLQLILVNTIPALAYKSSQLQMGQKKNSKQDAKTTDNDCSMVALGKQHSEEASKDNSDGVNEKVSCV
Summary of the method: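 CHO cells stably expressing human HTR2A were plated for 18 h at 37 C, then loaded with calcium dye for 1 h. Compounds were preincubated 5 min at room temperature before DOI (4 nM solution) was added. Kinetic fluorescence was read for 3 min.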

[12] = molecular target: 5-hydroxytryptamine receptor 2A (Homo sapiens) (UniProt P28223); assay: 5-hydroxytryptamine receptor 2A (HTR2A) small molecule agonists, cell-based qHTS assay (AID 1963587); further: nearly all actives have a fitted effect of over 30% in size
Summary of the method: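 Kinetic calcium-flux fluorescence (2 min, 1 sec intervals) after compound addition in agonist mode. HTR2A-CHO cells were cultured 18 h, then dye-loaded 1 h at 37 C.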

[13] = molecular target: Muscarinic acetylcholine receptor M1 (Homo sapiens) (UniProt P11229); assay: Cholinergic receptor muscarinic 1 (CHRM1) small molecule antagonists, cell-based qHTS assay (AID 1963588); further: nearly all actives have a fitted effect of over 40% in size
Sequence of Muscarinic acetylcholine receptor M1 (Homo sapiens) (P11229 whole entry, looked up): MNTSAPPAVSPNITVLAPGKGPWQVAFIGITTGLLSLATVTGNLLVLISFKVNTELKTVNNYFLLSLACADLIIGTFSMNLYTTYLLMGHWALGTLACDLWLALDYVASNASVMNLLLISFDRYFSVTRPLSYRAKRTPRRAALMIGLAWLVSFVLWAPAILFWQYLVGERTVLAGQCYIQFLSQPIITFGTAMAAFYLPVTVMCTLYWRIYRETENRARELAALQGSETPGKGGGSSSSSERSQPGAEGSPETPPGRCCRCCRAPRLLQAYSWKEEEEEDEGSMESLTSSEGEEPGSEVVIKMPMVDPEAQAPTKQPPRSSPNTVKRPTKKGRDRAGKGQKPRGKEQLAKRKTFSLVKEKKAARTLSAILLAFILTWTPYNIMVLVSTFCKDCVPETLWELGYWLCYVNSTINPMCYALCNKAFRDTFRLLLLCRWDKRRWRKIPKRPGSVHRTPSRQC
Summary of the method: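 Compounds were tested at 15 concentrations in three independent runs. Dye-loaded CHRM1-CHO cells were exposed 5 min at room temperature before stimulation by acetylcholine added at 50nM. Intracellular calcium was read kinetically on FDSS for 3 min.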

[14] = molecular target: Muscarinic acetylcholine receptor M1 (Homo sapiens) (UniProt P11229); assay: Cholinergic receptor muscarinic 1 (CHRM1) small molecule agonists, cell-based qHTS assay (AID 1963589); further: nearly all actives have a fitted effect of over 35% in size
Summary of the method: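 Kinetic fluorescence (1 s intervals) of calcium-sensitive dye in human M1 CHO cells after compound addition; cells pre-incubated 18 h at 37 C/5% CO2 and dye-loaded 1 h.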

[15] = molecular target: Beta-2 adrenergic receptor (Homo sapiens) (UniProt P07550); assay: Adrenergic beta2 receptor (ADRB2) small molecule antagonists, cell-based qHTS assay (AID 1963592); further: series mostly up to about 92 µM; nearly all actives have a fitted effect of over 50% in size
Sequence of Beta-2 adrenergic receptor (Homo sapiens) (P07550 whole entry, looked up): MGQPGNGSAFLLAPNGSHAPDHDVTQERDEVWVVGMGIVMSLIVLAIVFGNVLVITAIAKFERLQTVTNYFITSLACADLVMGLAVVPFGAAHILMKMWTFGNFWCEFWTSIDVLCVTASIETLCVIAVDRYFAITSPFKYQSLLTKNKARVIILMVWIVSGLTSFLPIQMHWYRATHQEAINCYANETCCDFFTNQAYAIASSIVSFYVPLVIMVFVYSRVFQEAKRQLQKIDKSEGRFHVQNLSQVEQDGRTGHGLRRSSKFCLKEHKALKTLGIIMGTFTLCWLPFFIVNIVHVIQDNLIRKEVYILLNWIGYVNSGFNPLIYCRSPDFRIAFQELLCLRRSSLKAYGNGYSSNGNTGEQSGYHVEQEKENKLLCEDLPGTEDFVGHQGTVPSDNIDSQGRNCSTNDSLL
Summary of the method: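 Assay format: CHO-ADRB2 cells, 18-20hr seeding at 37C/5% CO2, then compound plus 1nM isoproterenol agonist mix for 0.5hr RT. Homogeneous time-resolved fluorescence cAMP detection after 1hr, expressed as 665/615 nm ratio.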

[16] = molecular target: D(2) dopamine receptor (Homo sapiens) (UniProt P14416); assay: Dopamine D2 receptor (DRD2) small molecule agonists, cell-based qHTS assay (AID 1963594); further: nearly all actives have a fitted effect of over 35% in size
Sequence of D(2) dopamine receptor (Homo sapiens) (P14416 whole entry, looked up): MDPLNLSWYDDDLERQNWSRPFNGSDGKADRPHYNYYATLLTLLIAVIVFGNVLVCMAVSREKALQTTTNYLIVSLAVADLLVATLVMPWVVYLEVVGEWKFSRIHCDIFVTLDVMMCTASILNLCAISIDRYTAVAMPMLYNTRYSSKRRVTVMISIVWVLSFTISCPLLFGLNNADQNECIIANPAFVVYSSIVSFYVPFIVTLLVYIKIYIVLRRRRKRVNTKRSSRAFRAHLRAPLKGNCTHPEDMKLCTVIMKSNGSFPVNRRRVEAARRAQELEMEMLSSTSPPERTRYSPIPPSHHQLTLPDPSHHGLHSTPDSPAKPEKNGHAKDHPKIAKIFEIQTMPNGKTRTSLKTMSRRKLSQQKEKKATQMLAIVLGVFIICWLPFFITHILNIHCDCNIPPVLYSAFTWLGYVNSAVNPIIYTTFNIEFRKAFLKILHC
Summary of the method: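 cAMP accumulation in DRD2-HEK293 cells measured by HTRF after 1 h detection; compounds added 10 min before NKH477 (200nM […]) forskolin-analogue stimulation, 30 min at room temperature, with Ro20-1724 present at 0.1 mM final.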

[17] = molecular target: D(2) dopamine receptor (Homo sapiens) (UniProt P14416); assay: Dopamine D2 receptor (DRD2) small molecule antagonists, cell-based qHTS assay (AID 1963595; active means well fitted inhibition curve with a large enough effect in the signal ratio in the repeat runs, with a control signal flat; the % refers to the signal ratio)
Summary of the method: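 DRD2-HEK293; 0.1 mM Ro20-1724; cpd 10 min RT; NKH477 200 nM + quinpirole 12 nM, 30 min RT; HTRF cAMP (cAMP-d2/anti-cAMP cryptate), 665/620 nm ratio after 1 h.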

[18] = cAMP Responsive Elements (CRE) small molecule agonists, cell-based qHTS assay (AID 1963590)
Summary of the method: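 Test agents in DMSO were incubated 3 h at 37 C/5% CO2 with CRE-bla HEK 293T cells seeded 18 h earlier; LiveBLAzer B/G FRET substrate was added and read after 2 h at room temperature.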

[19] = cAMP Responsive Elements (CRE) small molecule antagonists, cell-based qHTS assay (AID 1963591; active means well fitted inhibition curve with a large enough effect in the signal ratio in the repeat runs, not every such curve was filed as active; the % refers to the signal ratio)
Summary of the method: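 Reporter line CRE-bla HEK 293T in dialyzed-FBS DMEM; cells preincubated 18 h, treated 3 h with compound plus NKH477 (0.25 uM final); LiveBLAzer FRET, 2 h RT.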

[20] = molecular target: Beta-2 adrenergic receptor (Homo sapiens) (UniProt P07550); assay: Adrenergic beta2 receptor (ADRB2) small molecule agonists, cell-based qHTS assay (AID 1963593);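 further: CHO cells stably overexpressing human ADRB2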
Summary of the method: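 CHO cells stably over-expressing ADRB2 were plated overnight at 37C, then dosed with compounds plus a stimulation mix containing 100uM IBMX and 25uM Ro-20-1724 for 0.5hr at room temperature. cAMP was measured by HTRF competition, 1hr.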
On the % scale 0 is the no-effect control and ±100 the full control effect.

O=C(O)c1cc(O)c2c(c1)C(=O)c1cccc(O)c1C2=O
inactive: Potency [1] | Potency [2] | Potency [3] | outcome [4] | outcome [5] | Potency [6] | Potency [7] | Potency [8] | Potency [9] | Potency [10] | Potency [11] | Potency [12] | Potency [13] | Potency [14] | Potency [15] | Potency [16] | Potency [17]

C=CC(=O)OCCCCCCCCCC
inactive: Potency [1] | Potency [2] | Potency [3] | outcome [4] | outcome [5] | Potency [6] | Potency [7] | Potency [8] | Potency [9] | Potency [10] | Potency [11] | Potency [12] | Potency [13] | Potency [14] | Potency [18] | Potency [19] | Potency [15] | Potency [20] | Potency [16] | Potency [17]

C=CC(=C)CC/C=C(\C)CCC=C(C)C
inactive: activity change, negative = cytotoxicity [1] -0.584% [at 19 µM] | activity, positive = activation [2] 7.55% [at 19 µM] | activity change [3] 1.61% [at 11.8 µM, stronger effect = higher value] | activation [4] 5.69% [at 15.8 µM] | activation [5] -1.2% [at 11.8 µM] | activation [6] -0.261% [at 13.5 µM] | activation [7] 0.56% [at 13.6 µM] | activity change, negative = cytotoxicity [8] 1.39% [at 13.5 µM] | activity change, negative = cytotoxicity [9] 2.84% [at 13.5 µM] | activation [10] -2.41% [at 13.5 µM] | activity, negative = inhibition [11] 22.2% [at 12.7 µM] | activation [12] 6.61% [at 15.9 µM] | activity, negative = inhibition [13] -6.65% [at 12.6 µM] | activation [14] -0.116% [at 15.8 µM] | activation [18] 0.237% [at 19 µM] | activity change, negative = inhibition [19] 1.53% [at 18.9 µM] | activity change, negative = inhibition [15] 10.9% [at 19 µM] | Potency [20] | activation [16] -0.761% [at 19 µM] | activity change, negative = inhibition [17] -0.805% [at 18.9 µM]

CCOC(=O)CC
inactive: Potency [1] | Potency [2] | Potency [3] | outcome [4] | outcome [5] | Potency [6] | Potency [7] | Potency [8] | Potency [9] | Potency [10] | Potency [12] | Potency [13] | Potency [14] | Potency [18] | Potency [19] | Potency [15] | Potency [16] | Potency [17]

C=COCCCCO
inactive: Potency [1] | Potency [2] | Potency [3] | outcome [4] | outcome [5] | Potency [6] | Potency [7] | Potency [8] | Potency [9] | Potency [10] | Potency [11] | Potency [12] | Potency [14] | Potency [18] | Potency [19] | Potency [15] | Potency [20]

CCOc1cc(OCC)c(C(C)=O)cc1OCC
inactive: Potency [1] | Potency [2] | Potency [3] | outcome [4] | outcome [5] | Potency [6] | Potency [7] | Potency [8] | Potency [9] | Potency [10] | Potency [11] | Potency [12] | Potency [13] | Potency [14] | Potency [15] | Potency [20] | Potency [16] | Potency [17]
